# From PubChem
# Compounds with a hit are over-represented: about 27% of the library has one in this group of screens.
# CYP2C19 inhib: blockers of cytochrome P450 2C19 activity – biochemical, luminescence, ADME assay, primary screen. CYP2C19 Supersomes, luciferin-H EGE luminescence, 30 min. P33261. 96,000 compounds, 21% hits. inhibition, % at 5 µM;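 active = CYP2C19 inhibition above a set limit at 5 µM in the primary screen, cut at about 50% in these data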;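 also: plate controls were negative control wells for no effect and 2.5 mM tranylcypromine positive control for full effect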
# CYP2C9 inh: blockers of cytochrome P450 2C9 activity – biochemical, luminescence, ADME assay, primary screen | P11712 | CYP2C9 Supersomes, luciferin-H conversion | inhibition, % at 5 µM | 96,000 compounds, 20% hits | AID 777, 2007;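 active = blocking of liver enzyme CYP2C9 beyond about 50% at 5 µM, limit read from the data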
# Target sequence (P11712 whole entry, looked up): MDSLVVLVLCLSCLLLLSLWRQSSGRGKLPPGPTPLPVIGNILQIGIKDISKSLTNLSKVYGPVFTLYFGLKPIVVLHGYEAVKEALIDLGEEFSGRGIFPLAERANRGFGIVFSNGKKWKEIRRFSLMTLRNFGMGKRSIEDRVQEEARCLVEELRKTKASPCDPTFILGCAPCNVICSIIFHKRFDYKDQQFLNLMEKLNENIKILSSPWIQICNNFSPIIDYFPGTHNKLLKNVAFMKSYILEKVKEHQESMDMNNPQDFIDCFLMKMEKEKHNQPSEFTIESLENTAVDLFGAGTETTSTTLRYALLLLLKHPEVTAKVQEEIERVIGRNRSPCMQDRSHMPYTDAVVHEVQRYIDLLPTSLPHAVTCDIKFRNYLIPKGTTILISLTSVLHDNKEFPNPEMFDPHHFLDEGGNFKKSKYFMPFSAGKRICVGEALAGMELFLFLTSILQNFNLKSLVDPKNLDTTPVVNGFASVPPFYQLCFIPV
# CYP2C9 activ: human CYP2C9 activators, primary screen, biochemical, luminescence. AID 1024, 2008. activation factor at 5 µM. Cytochrome P450 2C9 (Homo sapiens), P11712. 96,000 compounds, 1.4% hits. recombinant CYP2C9, luciferin-H conversion; stronger effect = higher value; factor 1 = untreated enzyme, 0 = blocked;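 active = activation factor of 2 or more for CYP2C9 at a 5 µM dose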;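 also: 0 = sulfaphenazole-blocked wells and 1 = vehicle-only wells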
# EphB4 antag: EphB4-ephrin-B2 interaction antagonists, primary screen, biochemical, TNYL-RAW peptide probe, fluorescence polarization; EphB4 LBD / TNYL-RAW-Alexa532 peptide; inhibition, % at 7 µM; 97,000 compounds, 0.15% hits;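 active = inhibition above the screen-wide mean inhibition plus 3 SD, cut at about 15% in these data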;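 also: 0% = DMSO wells and 100% = excess unlabeled TNYL-RAW peptide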
# CYP2C19 activ: human CYP2C19 activators, primary screen, biochemical, luminescence | recombinant CYP2C19, luciferin-H EGE luminescence; stronger effect = higher value; 0 = fully inhibited enzyme, 1 = untreated enzyme | activation factor at 5 µM | 96,000 tested, under 10 active;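 active = activation factor of at least 2 at 5 µM in the primary screen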;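 also: 0 = wells with 2.5 mM tranylcypromine and 1 = vehicle-only wells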
# Numbers without * were called inactive; x = no result given.
SMILES,CYP2C19 inhib,CYP2C9 inh,CYP2C9 activ,EphB4 antag,CYP2C19 activ
CCCCCN(C(=O)NC(=O)Nc1nncs1)S(C)(=O)=O,7.1,60.8*,0.4,-5.5,0.9
Cc1ccccc1C1CC(c2ccccc2)Nc2ncnn21 (stereo not given),36.4,10.1,0.9,-1.4,0.6
COc1cc(Cn2c(N)c(C#N)c3nc4ccccc4nc32)cc(OC)c1,-5.7,56.0*,0.4,-4.4,1.1
COCCn1c(SC(C)C(=O)Nc2ccc3c(c2)OCCO3)nc2ccccc2c1=O (stereo not given),14.0,46.4,0.5,3.4,0.9
CCOC(=O)c1ccc2ncc(C(=O)OCC)c(NCCCN3CCOCC3)c2c1,82.7*,87.5*,0.1,-6.6,0.2
CCC(C)n1nccc1NC(=O)C(C)OC(=O)c1cc2ccccc2[nH]1 (stereo not given),97.0*,30.4,0.7,3.8,0
O=S(=O)(NCC1CCCO1)c1ccc(S(=O)(=O)N2CCCC2)cc1 (stereo not given),4.5,9.7,0.9,3.1,1
COC(=O)C1=C(C)N(Cc2cccnc2)C(=O)C1,x,x,x,5.8,x
O=C(Nc1ccccc1C(=O)NCc1ccc(Cl)cc1)c1ccco1,22.2,57.7*,0.4,6.7,0.8
Cc1cc(C)nc(NC2=NCC(=O)N2c2ccc3c(c2)OCCO3)n1,6.7,-1.0,1,0.0,0.9
Cc1[nH]c2ccc(C(=O)O)cc2c1C,99.1*,19.4,0.8,8.2,0
CCOC(=O)N1CCN(c2ccc(C(=O)c3cccc(F)c3)cc2)CC1,66.8*,82.0*,0.2,-0.8,0.3
Cc1cc(C)nc(NC(=O)/C=C/c2ccc(Cl)cc2Cl)c1,5.0,-36.0,1.4,-10.2,0.9
CC1(C)NC(=O)N(CCOCCSc2ccccc2)C1=O,85.9*,39.3,0.6,1.2,0.1
Cc1nc(SCC(=O)c2ccc(Cl)s2)c2oc3ccccc3c2n1,24.3,22.3,0.8,-1.9,0.8
N#CC1=C(SCC(=O)Nc2nccs2)NC(=O)CC1c1ccccc1 (stereo not given),58.5*,86.7*,0.1,3.3,0.4
CCCOc1ccc(NC(=O)CC2C(=O)N(CC)C(=S)N2Cc2cccs2)cc1 (stereo not given),82.1*,51.7*,0.5,-5.0,0.2
CC(C)C[C@H](NC(=O)OC(C)(C)C)c1nnc(SCc2cccc(F)c2)o1,34.6,8.0,0.9,3.4,0.7
Cc1ccc(C)c(N2CCN(C(=O)CN(C)S(=O)(=O)c3ccc4c(c3)CCC(=O)N4)CC2)c1,50.6*,81.6*,0.2,-1.3,0.5
CCOc1ccc2[nH]c(=O)c(CN(Cc3cccnc3)C(=O)Nc3ccccc3OC)cc2c1,53.9*,22.2,0.8,4.8,0.5
COc1ccc2nc(NC(=O)CN(c3ccc(C)cc3)S(=O)(=O)c3c(C)nn(C)c3C)sc2c1,48.3,68.3*,0.3,-3.5,0.5
O=C(c1ccccc1)N1CCN(C(=O)c2ccccc2Br)CC1,56.2*,30.6,0.7,4.1,0.4
CC(=O)Nc1ccc(NC(=O)C2CCCN(c3nnc(-n4cccc4)s3)C2)cc1 (stereo not given),-11.0,-6.7,1.1,-0.9,1.1
COc1ccc(S(=O)(=O)Nc2ccc(C)cc2)cc1N(C)S(=O)(=O)c1ccc(Cl)cc1,70.6*,62.2*,0.4,-1.5,0.3
O=C(c1ccco1)N1CCN(S(=O)(=O)Cc2ccc(Cl)cc2)CC1,77.9*,31.2,0.7,-2.5,0.2
SMILES,CYP2C19 inhib,CYP2C9 inh,CYP2C9 activ,EphB4 antag,CYP2C19 activ
COc1ccc(Nc2nc(C)nc3c2nnn3Cc2ccccc2)cc1OC,x,x,x,-2.4,x
CCOc1cc(S(=O)(=O)NCCN2CCOCC2)c(C)cc1C,75.1*,-105.6,2.1*,-5.4,0.2
COC(=O)c1ccc2c(=O)n(NC(C)=O)c(=S)[nH]c2c1,-9.9,-3.7,1,2.1,1.1
CCOC(=O)N1CCN(C(=O)COc2ccc(S(=O)(=O)NCc3ccccc3)cc2)CC1,-4.4,19.5,0.8,1.2,1
Cc1ccc(-c2nn3c(C)nnc3s2)cc1NC(=O)c1ccc(OC(C)C)cc1,26.6,39.7,0.6,-5.8,0.7
CCOC(=O)N1CCN(c2c(N3CCOCC3)c(=O)c2=O)CC1,-1.2,6.7,0.9,-7.7,1
C=CCn1c(CCNC(=O)c2cccs2)nnc1SCC(=O)Nc1cccc(F)c1,71.8*,90.3*,0.1,7.8,0.3
CCc1nnc(NC(=O)c2ccc(-c3ccccc3Cl)o2)s1,23.5,40.2,0.6,8.3,0.8
CCNC(=S)N(Cc1ccc2c(c1)OCO2)C1CC(=O)N(c2ccc(OC)cc2)C1=O (stereo not given),20.6,4.1,1,5.9,0.8
CC1CCN(CCCNC(=O)c2cc3sccc3n2C)CC1,-14.2,-2.0,1,1.4,1.1
C1=CC2CC1CC2CN1CCN(c2ccccc2)CC1 (stereo not given),66.5*,20.2,0.8,x,0.3
O=C(O/N=C1/CCSc2ccccc21)c1ccccc1,18.1,10.3,0.9,-1.1,0.8
N#Cc1c(-c2ccccc2)cc(-c2ccccc2)nc1SCc1nnc(-c2ccccc2)o1,28.7,70.1*,0.3,0.7,0.7
Cc1ccc(C(=O)CSc2nnc(-c3cccs3)n2C)o1,50.6*,11.2,0.9,-6.9,0.5
CCOC(=O)C(NC(=O)c1ccccc1)(Nc1nnc(C)s1)C(F)(F)F (stereo not given),x,x,x,-1.1,x
CCc1nnc(NC(=O)C2CCCN(S(=O)(=O)c3ccccc3)C2)s1 (stereo not given),63.9*,17.7,0.8,-13.8,0.4
CCOC(=O)CSc1ncnc2c1sc1nc(N3CCOCC3)c3c(c12)CCCC3,17.9,54.1*,0.5,10.3,0.8
CCOC(=O)c1cccc(NC(=O)CN(c2ccc(C)cc2)S(=O)(=O)c2c(C)n[nH]c2C)c1,61.1*,82.3*,0.2,3.0,0.4
Cc1nc2ncnn2c(C)c1CCC(=O)NCc1ccco1,9.8,1.7,1,-4.1,0.9
O=C(N/N=C/c1cccc(O)c1)c1csc2ccccc12,14.6,-18.6,1.2,-1.9,0.9
CCCOc1ccc(C2C(=O)N(C3CCCCC3)CC(=O)N2CCCOCC)cc1OC (stereo not given),6.4,25.7,0.7,0.6,0.9
CCOC(=O)C(NC(=O)c1ccc(OC)cc1)(Nc1cc(C)on1)C(F)(F)F (stereo not given),17.8,29.7,0.7,-5.9,0.8
N#C/C(=C\c1cc(Cl)ccc1O)C(=O)NC1CCCCC1,18.5,61.2*,0.4,-4.3,0.8
